# Screens as filed in PubChem.
# An excerpt weighted towards active compounds, which were near 2.6% of everything screened.
# A3G deaminase – inhibitors of human APOBEC3G DNA deaminase; Q9HC16; recombinant A3G, ssDNA deamination FAM/TAMRA fluorescence; 330,000 tested, 0.28% active; inhibition, % at 20 µM;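 active = inhibition of at least 40% at 20 µM, with no more than 30% in the related APOBEC3A deaminase screen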;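 note: plate controls were DMSO wells with A3G for no effect and wells lacking A3G enzyme for full effect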
# eIF4H inh – inhibitors of RNA binding by human eIF4H; Q15056; eIF4H fluorescence polarization binding assay; inhibition, % at 35 µM; 290,000 tested, 0.94% active; AID 2012;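 note: calls also rest on retests at 20 µM and on dose response follow-up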
# PABP FP inh – blocks human PABP binding to poly(A) RNA. fluorescence polarization. calls only at 35 µM. 290,000 tested, 1% active. AID 2014;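 note: calls also rest on retests at 20 µM and on dose response follow-up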
# PABP1 MLLE inh – inhibitors of microRNA-mediated deadenylation, human PABP1 MLLE binding | GST-MLLE / FITC-PAM2 fluorescence polarization | P11940 | 360,000 tested, 0.36% active | AID 588489 | inhibition, % at 20 µM; in the data active = inhibition above about 35%, passing the limit was not always enough;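 note: plate controls were DMSO wells with GST-MLLE for no effect and wells lacking GST-MLLE protein for full effect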
# A3A deaminase – blocks human APOBEC3A ssDNA deamination. P31941. recombinant A3A, FAM/TAMRA ssDNA deamination fluorescence. inhibition, % at 20 µM. 330,000 tested, 0.41% active. AID 493011;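 active = at least 40% inhibition at 20 µM here, with at most 30% in a related deaminase screen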;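 note: plate controls were A3A with DMSO for no effect and wells lacking A3A enzyme for full effect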
# Target sequence (P31941 whole entry, looked up): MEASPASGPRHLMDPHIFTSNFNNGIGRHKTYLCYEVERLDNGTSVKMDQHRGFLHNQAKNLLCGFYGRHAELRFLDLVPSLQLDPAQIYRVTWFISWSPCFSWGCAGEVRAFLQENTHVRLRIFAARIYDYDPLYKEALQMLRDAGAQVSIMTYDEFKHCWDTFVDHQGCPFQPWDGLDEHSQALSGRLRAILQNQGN
# PHOSPHO1 block – blocks human PHOSPHO1 phosphatase activity. Q8TCT1. recombinant PHOSPHO1, absorbance phosphatase assay. inhibition, % at 13.3 µM. 290,000 tested, 1.1% active. AID 1565; in the data active = inhibition above about 60%
# Starred values were filed as active, the others as inactive; i = inactive; u = inconclusive; x = no result given; + = active, no number. Unless noted, the rule behind the calls is not given here.
SMILES,A3G deaminase,eIF4H inh,PABP FP inh,PABP1 MLLE inh,A3A deaminase,PHOSPHO1 block
O=C(Cc1c(F)cccc1Cl)c1ccc(O)cc1O,-8,63,+,17,-4,24
O=c1[nH]c(N/N=C\c2ccc3c(c2)OCO3)nc2ccccc12,-5,16,i,-59,1,37
Cc1nc(NC(=O)c2ccccc2)sc1-c1csc(NCc2ccccc2)n1,0,-1,i,-30,-2,17
CC(NC(=O)c1ccccc1)C(=O)N/N=C/c1ccco1 (centres undefined),-5,-1,i,10,-2,36
CCCCNC(=O)COC(=O)c1c2c(nc3ccccc13)CCC2,18,68*,+,-17,24,22
Cc1[nH]c(=O)[nH]c(=O)c1/C=N/NC(=O)[C@H](C)N,-3,4,i,19,0,6
CCN(CC)C(=O)C1=C(C)N(Cc2ccccc2)C(=O)C(CC(=O)NCc2cccc3ccccc23)C1 (centres undefined),x,x,x,-1,x,x
O=C1NC(=Nc2ccccc2Cl)S/C1=C\c1cc([N+](=O)[O-])ccc1O,-6,66,+,-89,-4,29
CCC(=O)NC(=S)Nc1ccc(NC(=O)c2ccc([N+](=O)[O-])cc2)cc1,-7,-6,i,13,2,2
COC/C=C/C1=CC2=CC(=O)C(C)(OC(=O)c3cnc4ccccc4n3)C(=O)C2=CN1CC1CC1 (centres undefined),-5,x,x,9,0,x
CCn1c(C)nc2cc(N)ccc21,16,12,i,5,1,32
O=C(NCC1CCCO1)C1CC(=O)N(c2ccc(Cl)cc2)C1 (centres undefined),-2,12,i,-1,5,19
O=C(O)CCCCCN1C(=O)C(O)=C(C(=O)/C=C/c2ccccc2)C1c1ccccc1[N+](=O)[O-] (centres undefined),-5,4,i,47*,-2,37
CC(C)C(=O)Nc1cccc(NC(=S)NC(=O)c2ccc([N+](=O)[O-])cc2)c1,0,-10,i,-53,-1,27
Cc1ccc(C(=O)OCC(=O)c2c[nH]c3ccccc23)cc1S(=O)(=O)N1CCOCC1,-7,x,x,-20,0,x
CC(C)N1CCc2c(sc(NC(=O)c3ccc(S(=O)(=O)N4CCOCC4)cc3)c2C#N)C1,-57,78*,+,-58,-23,34
COc1cc(C2C(C(=O)c3ccc(C)o3)=C(O)C(=O)N2c2cc(C)on2)cc(Br)c1O (centres undefined),-12,4,i,-4,-21,14
Cc1cccc(C)c1Nc1n[nH]c(=S)s1,x,x,x,9,x,x
O=C(CN1C(=O)C2CC=CCC2C1=O)Nc1nc2ccccc2s1 (centres undefined),-4,-5,i,-10,-1,48
Cc1cc(=O)oc2cc(NC(=O)COc3cccc(C(F)(F)F)c3)ccc12,-1,x,x,-21,1,x
CCOc1ccc2[nH]c(=O)c(C(c3nnnn3Cc3ccco3)N3CCN(C)CC3)cc2c1 (centres undefined),-7,39,i,-14,-4,17
COC(=O)c1sc(-c2ccc(C(C)(C)C)cc2)cc1NC(=O)CCC(=O)O,-5,2,i,9,-7,42
CCOC(=O)c1sc2nc(C3CC3)cc(-c3ccc(OC)cc3)c2c1N,0,-11,i,-1,-9,74*
O=C(O)c1ccc(-n2c(-c3ccccc3)n[nH]c2=S)cc1,-1,-3,i,11,-4,-16
C/C(=N\NC(=O)C(O)(c1ccccc1)c1ccccc1)c1ccc(NC(=O)CCCC(=O)O)cc1,0,-12,i,-1,4,21
SMILES,A3G deaminase,eIF4H inh,PABP FP inh,PABP1 MLLE inh,A3A deaminase,PHOSPHO1 block
O=C(NC(=S)NCCO)c1cn(-c2ccccc2)nc1-c1ccccc1,-6,-4,i,50*,-1,31
CCC(CO)[n+]1c(C)cc(/C=C2\Sc3ccccc3N2Cc2ccccc2)cc1C (centres undefined),x,-13,i,-67,x,-10
CS(=O)(=O)c1cccc(C(=O)Nc2nnc(C3=COCCO3)o2)c1,-2,x,x,41*,1,x
Cc1ccc(S(=O)(=O)/C(C#N)=C/c2c(N3CCN(C)CC3)nc3c(C)cccn3c2=O)cc1,-4,52*,i,-7,-4,5
CCCCCC(=O)Nc1nc(C)c(-c2csc(Nc3ccccc3OCC)n2)s1,-3,-1,i,-20,1,79*
C=CCn1c(COc2ccc(OC)cc2)nnc1SCn1nnc2ccccc2c1=O,-6,+,+,-40,7,-14
O=C(O)CSc1ncnc2sc3c(c12)CCC3,4,60*,+,-1,14,45
O=C(Nc1cccc([N+](=O)[O-])c1)c1cc2ccccc2cc1O,-4,61*,+,-1,-2,33
Oc1ccc(NCc2cccc(OCc3ccccc3)c2)cc1,8,69,+,-24,-1,37
CCN1CCN(c2nc3c(C)cccn3c(=O)c2/C=C(\C#N)S(=O)(=O)c2ccc(C)cc2)CC1,-1,13,i,-3,0,24
Cc1ccccc1NC(=O)COC(=O)c1ccc(S(C)(=O)=O)c([N+](=O)[O-])c1,-5,-12,i,-11,-1,60*
Cc1nnc(SCC(=O)N2CCN(Cc3ccccc3)CC2)s1,-3,1,i,7,-1,14
CCc1cccc(NC(=O)CSC2=NS(=O)(=O)c3ccccc32)c1,-26,2,i,35,-1,94*
CCCc1cc(=O)n2nc(N3CCC(C(=O)N4CCN(c5ccc(OC)cc5)CC4)CC3)sc2n1,6,-2,i,1,-3,64*
O=C(CCc1ccccc1O)N/N=C/c1ccc(Sc2cccc3cccnc23)o1,-5,-7,i,17,-2,98*
CCOc1ccccc1Nc1cc(C)c2cccc(C)c2n1,0,-4,i,6,1,3
CC(=O)Nc1ccc(/C=C/c2noc(-c3ccccc3O)n2)cc1,-10,-1,i,-15,-4,-9
Cc1ccc(Nc2nc(N)[nH]c(=O)c2N=O)cc1,-7,u,+,20,-1,3
COc1ccc(Cn2nnnc2C(CC(C)C)N2CCC(C(N)=O)CC2)cc1 (centres undefined),-3,-14,i,1,-2,66*
COC(=O)c1sc(=S)sc1C(=O)OC,28,8,i,52*,0,48
c1ccc(-c2cc(-c3nnco3)c3ccccc3n2)nc1,-1,13,i,-10,-2,0
C#CCOCCOCCOCCNc1nc(N2CCN(C(=O)[C@H]([C@@H](C)CC)n3cc([C@@H](N)CC(C)C)nn3)CC2)nc(N2CCN(C(=O)[C@H](CCCCN)n3cc([C@@H](N)CC(C)C)nn3)CC2)n1,-19,55*,+,x,-4,43
CN(C(=O)C1CCCCC1)C1(C)CCS(=O)(=O)C1 (centres undefined),1,x,x,2,3,x
Cc1ccc(C2C(C#N)=C(N)Oc3c2oc(CO)cc3=O)o1 (centres undefined),-3,45*,i,4,2,7
NC(=O)c1cc([N+](=O)[O-])c(Cl)cc1NCc1cccnc1,-8,x,x,12,-1,x
